Measured values as given in paper PMC7819943, “Rice protein-binding microarrays: a tool to detect cis-acting elements near promoter regions in rice”.
Whole data set: some 39,000 sequences, median “fluorescence intensity (a.u.)” near 4,300, cut for the highest 2% near 39,000. Only a selection was taken, and the highest values are over-represented in it overall.

molecular target: T1, OsSMF1 (Oryza sativa, UniProt Q6ZLB0 1-436); test: protein-binding microarray (RPBM); PBS, 2% BSA, 51.3 ng/ul salmon testes DNA, 50 uM zinc acetate, 200 nM TF, 25 C, 1 h; high values mean tight binding; settings: protein: recombinant; tags: N-terminal polyhistidine and DsRed monomer fusion (pET32a); chain copies: 2; label: CyDye5-dUTP incorporated in the synthesized complementary strand; 3' TTTTT single-stranded linker to array surface; dsDNA, one strand shown
T1 sequence: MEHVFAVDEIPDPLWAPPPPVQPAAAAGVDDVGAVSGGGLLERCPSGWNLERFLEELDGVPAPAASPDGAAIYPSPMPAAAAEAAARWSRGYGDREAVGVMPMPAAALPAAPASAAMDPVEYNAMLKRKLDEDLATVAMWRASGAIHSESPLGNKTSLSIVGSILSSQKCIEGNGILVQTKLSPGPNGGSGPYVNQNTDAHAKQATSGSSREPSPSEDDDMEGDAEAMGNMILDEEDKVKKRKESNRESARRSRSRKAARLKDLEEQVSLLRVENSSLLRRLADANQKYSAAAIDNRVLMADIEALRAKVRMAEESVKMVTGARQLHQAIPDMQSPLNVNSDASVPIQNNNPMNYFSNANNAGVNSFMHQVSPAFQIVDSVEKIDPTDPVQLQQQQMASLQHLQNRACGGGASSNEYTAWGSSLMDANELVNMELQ
Method in brief: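 Binding signal is defined as the fluorescence intensity of each feature in arbitrary units, read on an Axon 4000B scanner. Transcription factors with N-terminal polyhistidine and DsRed fusions came from E. coli BL21-CodonPlus and were purified on Ni–NTA. They were incubated at 200 nM for 1 h at 25 °C on a custom Agilent array that had been made double-stranded with Cy5-dUTP, with 50 µM zinc acetate present, and the array was washed.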

Row | Sequence | binding signal
1 | AATAAACCATGGTGTTTGTATTGGTGTGTTGGTGACTACGCGGAGTCACCTAGTGCAG | 3880 fluorescence intensity (a.u.)
2 | GAGAGATCGTACACGAGTCATTTCAACTCGGACAATTTGCCGGAGTCACCTAGTGCAG | 3180 fluorescence intensity (a.u.)
3 | TCCCTTGTCGACACATGCGTGTCAGCTCCAGGTTTATAACCGGAGTCACCTAGTGCAG | 6370 fluorescence intensity (a.u.)
4 | GATCGTCGCGTCGTCGGCGTTGGCATCGGCATCCATGTGCCGGAGTCACCTAGTGCAG | 3830 fluorescence intensity (a.u.)
5 | CACCTAGCATGCATAGGACGAGGCATTTAATTTTACTTATCGGAGTCACCTAGTGCAG | 22000 fluorescence intensity (a.u.)
6 | TAAACACAATTCTCCCTAATTATTATTTCTGGATGATGAGCGGAGTCACCTAGTGCAG | 41400 fluorescence intensity (a.u.)
7 | ACAAACCAACCAACCCTCCTCGCCGCGGCCGCCGCCACCGCGGAGTCACCTAGTGCAG | 3400 fluorescence intensity (a.u.)
8 | ATAATGCATTTAGTATTGCCACCCTGTACTAATAGATGTTCGGAGTCACCTAGTGCAG | 3810 fluorescence intensity (a.u.)
9 | AATGAAATTAAACACACCCAACAAAATAAAAGACCAAACCCGGAGTCACCTAGTGCAG | 3140 fluorescence intensity (a.u.)
10 | ACATCCACAACCATCTCCACCTCACCTCGTCCATCGTCTCCGGAGTCACCTAGTGCAG | 6010 fluorescence intensity (a.u.)
11 | CAGTCCACATAACCTGAACCCAGCGTCAATCCGCAAGCAACGGAGTCACCTAGTGCAG | 40200 fluorescence intensity (a.u.)
12 | CTTCACTAAGGTCATCGTCGTGCCTTCCTCGTCCTCCTCCCGGAGTCACCTAGTGCAG | 43800 fluorescence intensity (a.u.)
13 | CACCATTTTGGGCCGACACATCAAGCAGGCCAACGCGCAGCGGAGTCACCTAGTGCAG | 3300 fluorescence intensity (a.u.)
14 | CTCCTCTCCTCTCTTCTCCACATCCACAAGAAATTTCGTACGGAGTCACCTAGTGCAG | 3630 fluorescence intensity (a.u.)
15 | ATACGGCACCATTTACGTGTATATGTGTCGTACATGCATACGGAGTCACCTAGTGCAG | 3470 fluorescence intensity (a.u.)
16 | GATTTCTTTCTGCCGTCATCTTCGAATATCCATGACTCGCCGGAGTCACCTAGTGCAG | 3840 fluorescence intensity (a.u.)
17 | TATATAAGAGACCTCACCTCCAAGAATCTCCAGAGAGAGACGGAGTCACCTAGTGCAG | 22900 fluorescence intensity (a.u.)
18 | CAATCCCCTAGCCTCGCCACCCGCCACGTGTCGTCCCGCGCGGAGTCACCTAGTGCAG | 13500 fluorescence intensity (a.u.)
19 | GCAACCACCGTGACGCCGCCGCGCGCCCACTGGAACACGTCGGAGTCACCTAGTGCAG | 5010 fluorescence intensity (a.u.)
20 | CTCGAGCCCGCGGATGGCGCCCCATGGCGTGGCGGCGGAGCGGAGTCACCTAGTGCAG | 3820 fluorescence intensity (a.u.)
21 | AGTTGATAGGAGTAGCTTGAAGAAGCAGAGACAGCTAGATCGGAGTCACCTAGTGCAG | 37600 fluorescence intensity (a.u.)

Row | Sequence | binding signal
22 | TATTTTATATTAGTGTTCAAACGTTCGATGTGACATGTGTCGGAGTCACCTAGTGCAG | 3930 fluorescence intensity (a.u.)
23 | CCGGACCAAAATGACGTGCCTTAGGCCGGGCCGCCAGCCTCGGAGTCACCTAGTGCAG | 3830 fluorescence intensity (a.u.)
24 | TTCCTCCATCTTGACGTGGGACCCACCTGGAGATTCATCTCGGAGTCACCTAGTGCAG | 4710 fluorescence intensity (a.u.)
25 | GCATGTTTTGAGTTTGAAAGTTTTAAATTTTGAGTTGAAACGGAGTCACCTAGTGCAG | 50200 fluorescence intensity (a.u.)
26 | GGTTTAGACGTGGCGGTGGTGGGTGGCGTACGTTTGGGTTCGGAGTCACCTAGTGCAG | 5180 fluorescence intensity (a.u.)
27 | GCATGCTCTCCGTGCCGTATGCGCTGTCGTAGGGCAGGTGCGGAGTCACCTAGTGCAG | 3760 fluorescence intensity (a.u.)
28 | CTAGGTCAACACCGCCATGTCAGCGCCACGTCAGCGAAACCGGAGTCACCTAGTGCAG | 28700 fluorescence intensity (a.u.)
29 | CGACGAGAAGGACACCTCCTCGGAAAAGGGAGGGCGTCGGCGGAGTCACCTAGTGCAG | 44600 fluorescence intensity (a.u.)
30 | ATTCCATATTTCCATTCCACACGTCTTGAGAGCTAATCTTCGGAGTCACCTAGTGCAG | 3400 fluorescence intensity (a.u.)
31 | TCACGAACTGTGTACCGGATGCCACGTCACACAGTTGTCTCGGAGTCACCTAGTGCAG | 41200 fluorescence intensity (a.u.)
32 | GATCTGACCTCCTCAGCCTCCTTCCCCAACTGTTCCACGCCGGAGTCACCTAGTGCAG | 44800 fluorescence intensity (a.u.)
33 | TATAAATTAATATGTAGTATATCACTTCATAAGTTTAAATCGGAGTCACCTAGTGCAG | 39300 fluorescence intensity (a.u.)
34 | TGTTAGAAAGTCTTATAATATAAAACGGAGGAAATATTTACGGAGTCACCTAGTGCAG | 6480 fluorescence intensity (a.u.)
35 | CATCCCCAAACTCCGCCGCCGCCGCCGTCACCGCCGCTCGCGGAGTCACCTAGTGCAG | 3700 fluorescence intensity (a.u.)
36 | TCCACCCCACGTCCTCCTCCTCCCCAGCAGTCCCACCCGCCGGAGTCACCTAGTGCAG | 3570 fluorescence intensity (a.u.)
37 | ACATATAATTGCCACGTCAGCGCCACATCAATGCCACGTGCGGAGTCACCTAGTGCAG | 26100 fluorescence intensity (a.u.)
38 | CACGATCCATCATATCGCTTGAGCTAGCCACAACACACAACGGAGTCACCTAGTGCAG | 22100 fluorescence intensity (a.u.)
39 | TGTGGACAATGCTAGAAAGTCTTACATTGTCAAACGGATGCGGAGTCACCTAGTGCAG | 39500 fluorescence intensity (a.u.)
40 | TAAAATCTAGATGCAATGAGTTATTTCATATGATTTGAAACGGAGTCACCTAGTGCAG | 17000 fluorescence intensity (a.u.)
41 | GGCCGCGTAGGCGCCACATCAGCCAAAACCACCATCAAAACGGAGTCACCTAGTGCAG | 4590 fluorescence intensity (a.u.)
42 | TTGTTGAACTATAGGGTAGATGTGATATGTAAGAATTGCCCGGAGTCACCTAGTGCAG | 3280 fluorescence intensity (a.u.)
